Compound activity from PubChem.
KKLEB tox – reduces viability of KKLEB cystic fibrosis airway cells. KKLEB CF airway cells viability, ATPlite luminescence, overnight; hits give low values; cells stimulated with P. aeruginosa culture filtrate. activity change (cytotoxicity), % at 5 µM. hit rate 0.36% among 360,000;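 active = corrected activity change at or below -50% at 5 µM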
TROY signal inh – TROY signaling inhibition; hit rate 0.98% among 360,000; inhibition, % at 10 µM; Q293 LMP1-TROYcd NF-kB luciferase reporter, 4 h;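 active = compounds whose plate-normalised and pattern-corrected inhibition of the luciferase reporter signal at the single screening dose is 50% or more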
CF NFkB inh – cystic fibrosis NF-kB activation inhibition | KKLEB NF-kB-GFP reporter, PAF-induced, GFP fluorescence overnight | inhibition, % at 5 µM | hit rate 0.86% among 360,000 | AID 588850;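 active = at least 50% inhibition at 5 µM, scaled per plate between neutral and stimulator controls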;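 note: PAF is a Pseudomonas aeruginosa culture filtrate used as stimulus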
TWEAK-Fn14 inh – blocks TWEAK-Fn14 interaction in a reporter cell assay; AID 1159606; inhibition, % at 10 µM; TWEAK-stimulated Fn14 reporter cells, luciferase luminescence, 8 h; hit rate 2% among 360,000; in the data active = inhibition above about 50%
HIF-2a block – HIF-2a inhibition | 786-0 RCC cells HIF-2a reporter, luciferase luminescence, overnight | AID 624352 | hit rate 0.72% among 360,000 | inhibition, % at 18.8 µM;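 active = inhibition of the luminescence signal of 40% or more relative to plate controls, in a single-dose primary screen at 18.75 µM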
Peg3 promoter – reduces Peg3 promoter-driven luciferase expression in HeLa; HeLa PEG-Prom luciferase reporter, luminescence, overnight; inhibition, % at 20 µM; hit rate 1.7% among 360,000;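 active = inhibition of at least 50% at 20 µM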
A number is an active result; - = inactive; . = not tested or not shown. In the library only some 4% were active in any assay of this set; here they are far more common.

SMILES	KKLEB tox	TROY signal inh	CF NFkB inh	TWEAK-Fn14 inh	HIF-2a block	Peg3 promoter
Cc1ccc(-c2nc3c(c(SCC(=O)N4CCCC4)n2)COC(C)(C)C3)cc1	-	-	-	-	-	-
COc1cccc(/C=N/Nc2ncnc(N)c2[N+](=O)[O-])c1OC	-	-	-	83.6	-	-
O=C(CCCCl)Nc1nc(-c2ccc3c(c2)OCCO3)cs1	-	-	-	51.3	-	-
O=C(Nc1ccc(F)cc1)c1nc[nH]c1C(=O)Nc1ccc([N+](=O)[O-])cc1	-	-	-	-	-	-
CC(=O)N1N=C(c2ccc(Cl)cc2)CC1c1ccc([N+](=O)[O-])cc1 (centres undefined)	-	-	-	79.8	-	-
CCN(CC)c1ccc(/C=N/NC(=O)CNC(=O)C2COc3ccccc3O2)c(O)c1 (centres undefined)	-	-	-	-	-	50
COC(=O)c1cc(Cl)c(NC(=O)c2cc3ccccc3o2)cc1OC	-	.	-	54	-	-
CCCCCC(=O)N1C[C@H](n2cc(-c3ccc(F)cc3)nn2)[C@@H](O)C[C@@H]1c1ccc(C)cc1	-	-	-	-	-	-
O=C(Nc1ccc(N2CCN(C(=O)c3ccco3)CC2)c(Cl)c1)c1cc2ccccc2o1	-	72	-	97	-	100
CCCC1CCC(C(=O)n2nc(N)c3cc4ccc(OC)cc4nc32)CC1 (centres undefined)	-	-	-	-	-	-
O=C(CSc1ncnc2c(-c3ccc(Cl)cc3)nsc12)c1ccccc1	-	57.3	-	-	-	-
FC(F)(F)c1cccc(-c2nc3nc(Cl)c(Cl)nc3[nH]2)c1	-	-	-	63.6	-	-
CC(C)=CCC/C(C)=C/CNC(=O)C[C@H]1C[C@H](C(=O)N2CCOCC2)[C@@]2(C)c3[nH]c4ccc(Cl)cc4c3CCN2C1=O	-	50.8	-	50.7	-	55.6
c1ccc(COc2cccc(-c3cc4nc(NCCc5ccncc5)ccn4n3)c2)cc1	-	-	-	61.0	-	-
CN1CCN(C(=O)/C(=C/c2ccc(F)cc2)NC(=O)c2ccccc2)CC1	-	-	-	-	-	-
COc1ccc(N=N/C(=C\O)C(=O)c2cccs2)cc1	-	-	76	69	-	-
O=C(C1COc2ccccc2O1)N1CCN(Cc2ccc(Br)cc2F)CC1 (centres undefined)	-	-	-	63.9	-	-
Fc1ccc2[nH]c3c(N4CCN(c5ccccc5)CC4)ncnc3c2c1	-	76	-	102	-	104
CC(NCC(O)COC1CCC(C(C)(C)C)CC1)c1ccccc1 (centres undefined)	-	-	-	-	-	64
COc1ccc(-c2cccc(C(=O)Nc3cccc(C(=O)O)c3)c2)cc1	-	-	-	-	-	-
CC1(C)CC(N2CCC(=O)N(C3CC(C)(C)NC(C)(C)C3)C2)CC(C)(C)N1	-	.	-	80	-	-
CCOC(=O)c1ccc(S(=O)(=O)NNC(=O)Cc2csc(C)n2)cc1	-	-	-	-	-	-
CCOCCCNC(=O)c1cn(CC)c2ccc(S(=O)(=O)N3CCOCC3)cc2c1=O	-	-	-	-	-	-
Cc1ccc(NC(=O)CN(c2ccccc2)S(=O)(=O)N(C)C)cc1	-	-	-	-	-	-
O=C(O)c1ccccc1-c1ccc(/C=c2\sc3nc4cc(Br)cnc4n3c2=O)o1	-	-	-	75	-	-
SMILES	KKLEB tox	TROY signal inh	CF NFkB inh	TWEAK-Fn14 inh	HIF-2a block	Peg3 promoter
O=C(c1cc(COc2c(F)cccc2F)on1)N1CCC(c2ccccc2Cl)C1 (centres undefined)	-	-	-	-	-	-
COc1cc(NC(=O)[C@@H]2O[C@H](CO)[C@@H](O)[C@H]2O)cc(OC)c1OC	-	-	-	-	-	-
COc1cc(CNC(=O)c2cc(-c3cc(F)ccc3OCC3CCCO3)n[nH]2)cc(OC)c1 (centres undefined)	-	-	-	-	-	-
O=S(=O)(Nc1ccc2c(c1)OCCO2)c1ccc(F)c(F)c1	-	-	-	-	-	-
O=C(NC1CCCCC1)C1CCCN1S(=O)(=O)c1ccc(F)cc1 (centres undefined)	-	78.0	-	-	-	-
COc1ccc(NS(=O)(=O)c2cccc(NC(=O)CCC(=O)c3ccc(Cl)cc3)c2)cc1	-	-	-	75	-	-
COc1ccc(-c2cc3nc(NCc4ccc(C)cc4C)n(C)c(=O)c3s2)cc1OC	-	-	-	76	-	-
O=C(NC(O)C(=O)c1ccccc1)c1ccc(F)cc1 (centres undefined)	-	-	-	-	-	-
Cc1ccn2c(Nc3ccc4c(c3)OCO4)c(-c3ccc(O)cc3)nc2c1	-	-	-	-	-	-
O=C(c1ccccc1)c1ccc(OCCCCN2CCCCC2)cc1	-	-	-	70	-	-
Cc1ccc(Cl)cc1NC(=O)CN1CCN(C(=O)C2CCCO2)CC1 (centres undefined)	-	-	-	-	-	-
O=[N+]([O-])c1ccc(Nc2nc(N/N=C\c3ccc4c(c3)OCO4)nc(N3CCCCC3)n2)cc1	-	-	-	54.5	-	-
Cc1ccc(Cn2cc(S(=O)(=O)c3ccc(Cl)cc3)c(=O)c3cc(F)ccc32)cc1	-	-	-	-	-	-
Cc1cc(/C=C2/C(=O)NN(c3ccccc3)C2=O)c(C)n1-c1cccc(O)c1	-	81	-	92	-	-
COc1ccccc1NC(=O)Nc1nc(CC(=O)NCc2c(F)cccc2F)cs1	-	-	-	-	-	-
CC(=O)N(Cc1c(C)nn(-c2ccccc2)c1Cl)c1ccc(Cl)cc1	-	-	-	-	-	-
Cc1ccc(CSCc2ccc(C(=O)NCC3CCCO3)o2)cc1 (centres undefined)	-	-	-	-	-	-
COC(=O)c1ccc2c(=O)[nH]c(COC(=O)c3[nH]c(C)c(C(C)=O)c3C)nc2c1	-	-	-	-	-	-
COc1cccc(C=C2Cc3ccccc3C2=O)c1	-	-	-	-	-	-
CCC(=O)N1CCc2cc(S(=O)(=O)CCC(=O)NCCc3ccccc3)ccc21	-	-	-	-	-	-
COc1ccc(C(=O)Nn2c(SCC(=O)NCc3ccco3)nc3ccccc3c2=O)cc1	-	80	-	88	-	-
CC1CCN(C(=O)c2cc3c(ccc4ccccc43)o2)CC1	-	-	-	60.8	-	-
O=C(/C=C/c1cccnc1)c1ccc(O)cc1	-	-	-	-	-	-
O=C(CSc1ncccc1C(=O)O)NC1CCCCCCC1	-	-	-	-	-	-
